# Experimental data reported in PubChem BioAssay (NCATS).
# Results filed as inconclusive are left out. A call without a number means that no potency is given here. The source made the active and inactive calls. Calls come from the whole dose curve; as a rule, active = well fitted inhibition curve with a large enough effect; inconclusive = small, poorly fitted or top-dose-only effect; inactive = no such curve, though single readings can be large or run the other way. Where a SMILES comes first, the peptide text is derived from it. Bridges are numbered along the chain shown (N, C = ends). [ ]: non-standard residue; d: D form. hArg = N=C(N)NCCCC[C@H](N)C(=O)O; Mpa = O=C(O)CCS
# Molecular target: Cytochrome P450 3A7 (Homo sapiens) (UniProt P24462)
# Sequence (P24462 whole entry, looked up): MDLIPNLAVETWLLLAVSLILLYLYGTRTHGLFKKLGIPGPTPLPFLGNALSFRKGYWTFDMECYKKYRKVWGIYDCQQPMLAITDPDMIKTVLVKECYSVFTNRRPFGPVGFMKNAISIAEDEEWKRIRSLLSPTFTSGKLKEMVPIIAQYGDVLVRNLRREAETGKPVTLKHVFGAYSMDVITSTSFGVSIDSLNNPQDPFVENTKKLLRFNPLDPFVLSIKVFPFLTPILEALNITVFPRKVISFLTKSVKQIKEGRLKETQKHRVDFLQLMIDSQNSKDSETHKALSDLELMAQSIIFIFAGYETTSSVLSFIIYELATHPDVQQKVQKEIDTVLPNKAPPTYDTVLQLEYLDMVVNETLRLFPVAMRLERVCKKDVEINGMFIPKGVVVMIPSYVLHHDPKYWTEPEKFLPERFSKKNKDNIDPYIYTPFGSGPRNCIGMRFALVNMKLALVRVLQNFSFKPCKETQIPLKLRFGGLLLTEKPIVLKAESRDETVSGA
# Assay: Cytochrome P450 family 3 subfamily A member 7 (CYP3A7) small molecule antagonists: luciferase biochemical qHTS assay (AID 1963596); note: nearly all actives have a fitted effect of over 40% in size
# Settings: P450-Glo CYP3A7 enzyme luminescence, 1 h; series mostly up to 57.4 µM
# Source text: National Center for Advancing Translational Sciences [NCATS] Assay Overview: Cytochrome P450 (CYP) enzymes are membrane-bound hemeproteins that play a key role in metabolism of drugs and xenobiotics. The CYP3A subfamily is the most abundant, representing 30% of the total adult hepatic CYP content, whereas CYP3A7 is found predominantly in human fetal liver and accounts up to 50% of the total fetal hepatic CYP content. Testing the effect of chemicals on CYP isozymes is useful to minimize the adverse drug reactions and toxicities in the drug development process. Chemicals were tested for their effect on CYP enzyme activities by using P450-Glo (TM) screening systems (Promega Corporation, Madison, WI). These systems provide a luminescent method containing proluciferin substrates and are converted to luciferin products by CYP isozymes. The luciferin products formed are detected with a luciferin detection reagent, and the amount of light produced is proportional to CYP activity. P450-Glo (TM) CYP3A7 screening system (Catalog. No. V8812) was used to detect the compounds that interfere with CYP3A7 activity. The positive control compound used for CYP3A7 assay is ketoconazole (Sigma-Aldrich, St. Louis, MO).
# Assay Protocol Summary: Two ul of enzyme-substrate mix was dispensed into medium binding white/solid 1536-well plates (Greiner Bio-One North America Inc., Monroe, NC) using a Flying Reagent Dispenser (FRD, Aurora Discovery, San Diego, CA). Compounds dissolved in DMSO, and positive control (ketoconazole) were transferred to the assay plates at 23 nl using a Pintool station (Wako, San Diego, CA). The assay plates were incubated at room temperature for 10 min. Then 2 ul of NADPH regeneration solution was added to each well of the assay plates using an FRD and incubated at room temperature for 1 h. The reaction was stopped by adding 4 ul of detection reagent using an FRD and after 20 min incubation at room temperature the luminescence signal was measured using a ViewLux plate reader (Perkin Elmer, Shelton, CT). Data were expressed as relative luminescence units.
# Potency is the fitted concentration of half-maximal effect.
row,SMILES,Potency
1,CCC(Cc1c(I)cc(I)c(O)c1I)C(=O)O (stereo not given),16.9 µM (active)
2,O=C(Nc1cccnc1)c1cc(-c2ccnc(F)c2)ccc1OCc1ccccc1,inactive
3,CN(C)CC(=O)N1CCC(c2ccc(NC(=O)c3ncc(C#N)[nH]3)c(C3=CCCCC3)c2)CC1,inactive
4,Cc1c(NC(=O)c2cccnc2)c(=O)n(-c2ccccc2)n1C,inactive
5,Cc1cc(-n2nc3ccc(Cl)cc3n2)c(O)c(C(C)(C)C)c1,inactive
6,Cc1cc(NS(=O)(=O)c2ccc(N)cc2)no1,inactive
7,CCOc1cc(C(C)(C)C)ccc1C1=NC(C)(c2ccc(Cl)cc2)C(C)(c2ccc(Cl)cc2)N1C(=O)N1CCN(CCCS(C)(=O)=O)CC1 (stereo not given),2.82 µM (active)
8,COc1ccccc1OC(=O)Oc1ccccc1OC,inactive
9,CCn1c(=O)c(-c2ccc(-c3cncs3)cc2Cl)cc2cnc(Nc3ccc(N4CCN(C)CC4)cc3)nc21,3.01 µM (active)
10,O=C1CC[C@H](C(=O)N2CCCCC2)N1,inactive
11,CCCN1CCN(c2ccc(C(=O)NC3(C(=O)NCC#N)CCCCC3)cc2)CC1,inactive
12,Cc1ccc(Nc2nnc(-c3ccc([N+](=O)[O-])cc3)o2)cc1Cl,inactive
13,Nc1cccc2c1CN(C1CCC(=O)NC1=O)C2=O (stereo not given),inactive
14,NC(=O)[C@@H]1CSSCCC(=O)N[C@@H](CCCCN=C(N)N)C(=O)NCC(=O)N[C@@H](CC(=O)O)C(=O)N[C@@H](Cc2c[nH]c3ccccc23)C(=O)N2CCC[C@H]2C(=O)N1 ([Mpa][hArg]GDWPC-NH2; disulfide 1-7),inactive
15,COc1ccc2c(c1)c1c3n2CCN(C)C3=NCC1,inactive
16,NCc1c[nH]c(=S)n1C1CCc2c(F)cc(F)cc2C1 (stereo not given),15.1 µM (active)
17,CN1[C@@H]2CC[C@H]1CC(OC(=O)c1c[nH]c3ccccc13)C2 (stereo not given in full),inactive
18,Cc1cccc(OCC(O)CNC(C)(C)C)c1C (stereo not given),inactive
19,OCC(CO)N[C@H]1C[C@](O)(CO)[C@@H](O)[C@H](O)[C@H]1O,inactive
20,CC(=O)Nc1ccc(C(=O)O)cc1,inactive

row,SMILES,Potency
1,N#C/C(=C/c1ccccc1Cl)c1nc2ccccc2c(=O)[nH]1,inactive
2,C[C@]12CCC(=O)C=C1CC[C@@H]1[C@@H]2[C@@H](O)C[C@@]2(C)[C@H]1CC[C@]2(O)C(=O)CO,inactive
3,COC(=O)Nc1nc2ccc(C(=O)C3CC3)cc2[nH]1,inactive
4,CC[C@H]1OC(=O)C[C@@H](O)[C@H](C)[C@@H](O[C@@H]2O[C@H](C)[C@@H](O[C@H]3C[C@@](C)(O)[C@@H](O)[C@H](C)O3)[C@H](N(C)C)[C@H]2O)[C@@H](CC=O)C[C@@H](C)C(=O)/C=C/C(C)=C/[C@@H]1CO[C@@H]1O[C@H](C)[C@@H](O)[C@@H](OC)[C@H]1OC,inactive
5,CC1CC(OC(=O)C(O)c2ccccc2)CC(C)(C)N1C (stereo not given),inactive
6,O=C(Oc1ccccc1)c1ccccc1O,inactive
7,CCNC(=O)/C=C/c1cccc(Br)c1,inactive
8,CC(C)NC[C@@H](O)COc1ccc(CC(N)=O)cc1,inactive
9,CC(=O)Nc1ccc(CC(=O)O)cc1,inactive
10,O=C(O)C[C@@H](NC(=O)c1cc(-c2ccc(-c3ccncc3)cc2)cs1)c1ccccc1,inactive
11,CNCCC(Oc1ccccc1OC)c1ccccc1 (stereo not given),inactive
12,OC[C@@H](O)[C@@H](O)[C@H](O)[C@H](O)CO,inactive
13,CCCc1c2oc(C(=O)O)cc(=O)c2cc2c(=O)cc(C(=O)O)n(CC)c12,inactive
14,Cc1nc2c([nH]1)CCN(C(=O)c1ccc(NC(=O)c3ccccc3-c3ccccc3)cc1)c1ccccc1-2,inactive
15,O=C(O)Cn1cnnn1,inactive
16,Cc1nc(NC(=O)N2CCC[C@H]2C(N)=O)sc1-c1ccnc(C(C)(C)C(F)(F)F)c1,inactive
17,Cc1ccc(-n2c(SCc3cccc(F)c3)nc3[nH]ncc3c2=O)cc1C,inactive
18,C#CC(C)(CC)OC(=O)c1ccccc1C(=O)O (stereo not given),inactive
19,COc1cccc(NC[C@@H](O)Cn2c3ccc(Br)cc3c3cc(Br)ccc32)c1,inactive
20,CCCCCCCCCCCCCCCCNc1ccc(C(=O)O)cc1,inactive
